{
  "source": "PubChem BioAssay (NCATS)",
  "note": "Values joined by “and” are separate entries in the source; they are usually repeats but may differ in a detail not shown here. Equal entries are not always repeated. Results filed as inconclusive are left out. Unmarked numbers belong to inactive results. Active and inactive are the calls of the source. Calls come from the whole dose curve; as a rule, active = well fitted curve in the direction sought with a large enough effect; inconclusive = small, poorly fitted or top-dose-only effect, or another doubt; inactive = no such curve, though single readings can be large; an effect the other way counts as inactive or inconclusive. *1 amine or outer side, *2 acyl side, *3 side chain or, on linkers, in order; H or OH if unused. Where a SMILES comes first, the peptide text is derived from it. Bridges are numbered along the chain shown (N, C = ends). Roman numbers before positions name the chains, in order. [ ]: non-standard residue; d: D form. ξ: configuration not given here. Actinocin(9to1) = Cc1c2oc3c(C)ccc(C(=O)[*:1])c3nc-2c(C(=O)[*:2])c(N)c1=O; ξNMeV = CNC(C(=O)O)C(C)C; ξV = CC(C)C(N)C(=O)O; Sar = CNCC(=O)O",
  "data": [
    {"test_system": "Zika virus NS2B-NS3 protease (linked construct)", "test": "Primary screen NINDS Rhodamine qHTS for Zika virus inhibitors (AID 1347160); note: nearly all actives have a fitted effect of over 55% in size; for activity change, negative = inhibition: % is set by controls: 0 for no effect and ±100 for the full control effect", "conditions": "purified NS2B-NS3 protease, Rhodamine110 substrate fluorescence; series mostly up to 57.1 µM", "method_in_brief": "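In 10 mM Tris-HCl pH 8.0 containing 0.01% Tween 20, linked NS2B-NS3 protease (25 nM final) is exposed to test compounds for 15 min. Cleavage of 1.5 microM Rhodamine110 substrate is tracked by fluorescence over 15 min.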", "values": [
      {"smiles": "C=C(C)[C@H]1C[C@@H](O)C(=C)CC[C@@H](O)C(=C)[C@@H](O)C1", "Potency": "inactive"},
      {"smiles": "COc1ccc(C[C@H](N)C(=O)N[C@H]2[C@@H](O)[C@H](n3cnc4c(N(C)C)ncnc43)O[C@@H]2CO)cc1", "Potency": "inactive"},
      {"smiles": "CC12CCC3C(C)(C)C(O)CCC3(C)C1Cc1c(oc(C(=O)O)cc1=O)O2", "note": "(configuration not stated)", "Potency": "inactive"},
      {"smiles": "CC1CCC2(C)C(CC(O)C(O)C23CO3)C1(C)CCC1=CC(O)OC1=O", "note": "(configuration not stated)", "Potency": "inactive"},
      {"smiles": "COC1=CC(=O)O[C@@H](/C=C/c2ccccc2)[C@@H]1O", "Potency": "inactive"}
    ]},
    {"test_system": "not listed separately", "test": "Confirmatory screen NINDS Rhodamine qHTS for Zika virus inhibitors (AID 1347161); note: potency is the fitted concentration of half-maximal effect; nearly all actives have a fitted effect of over 60% in size", "conditions": "purified enzyme assay, Rhodamine110 substrate fluorescence, 15 min", "method_in_brief": "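Purified linked NS2B-NS3 protease (NS2B hydrophilic domain joined to NS3 protease by flexible linker), 25 nM in 10 mM Tris-HCl pH 8.0, 0.01% Tween 20. Compounds titrated, 15 min preincubation at room temperature; 1.5 microM Rhodamine110 substrate, FITC fluorescence change over 15 min.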", "values": [
      {"smiles": "CC(C)C(=O)c1cn(CC(=O)COc2ccc(Oc3ccccc3)cc2)c2ccc(C(=O)O)cc12", "Potency": "5.55 µM (active)"},
      {"smiles": "O=S(=O)(O)c1ccc2c(N=Nc3ccc(S(=O)(=O)O)c4ccccc34)c(O)c(S(=O)(=O)O)cc2c1", "Potency": "3.16 µM (active)"},
      {"smiles": "Nc1c(N=Nc2ccc(-c3ccc(N=Nc4cc(S(=O)(=O)O)c5ccccc5c4N)cc3)cc2)cc(S(=O)(=O)O)c2ccccc12", "Potency": "2.24 µM (active)"},
      {"smiles": "O=S(=O)(O)c1cc(O)c2c(N=Nc3ccc(Nc4ccccc4)c4c(S(=O)(=O)O)cccc34)cc(S(=O)(=O)O)cc2c1", "Potency": "5.62 µM (active)"},
      {"smiles": "CC12CCC3C(C)(C)C(O)CCC3(C)C1Cc1c(oc(C(=O)O)cc1=O)O2", "note": "(configuration not stated)", "Potency": "27.3 µM (active)"}
    ]},
    {"test_system": "Zika virus NS2B-NS3 protease (linked)", "test": "384 well plate NINDS AMC confirmatory qHTS for Zika virus inhibitors (AID 1347163); note: potency is the fitted concentration of half-maximal effect; nearly all actives have a fitted effect of over 50% in size", "conditions": "Recombinant NS2B-NS3 protease, Ac-VKTGKR-AMC fluorescence; series mostly up to 100 µM", "method_in_brief": "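Linked protease 5/30/60 nM final; cpds up to 1 mM final, ~15 min preinc. Substrate Ac-VKTGKR-AMC 30 microM final. RT, dark, 25 min; FI ex 355/em 460; normalized to no-enzyme/no-inhibitor ctrls.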", "values": [
      {"smiles": "CC(C)C(=O)c1cn(CC(=O)COc2ccc(Oc3ccccc3)cc2)c2ccc(C(=O)O)cc12", "Potency": "44.7 µM (active)"},
      {"smiles": "O=S(=O)(O)c1ccc2c(N=Nc3ccc(S(=O)(=O)O)c4ccccc34)c(O)c(S(=O)(=O)O)cc2c1", "Potency": "63.1 µM (active) and 79.4 µM (active)"},
      {"smiles": "O=S(=O)(O)c1cc(O)c2c(N=Nc3ccc(Nc4ccccc4)c4c(S(=O)(=O)O)cccc34)cc(S(=O)(=O)O)cc2c1", "Potency": "12.6 µM (active)"}
    ]},
    {"test_system": "Zika virus NS2B-NS3 protease (linked construct)", "test": "384 well plate NINDS Rhodamine confirmatory qHTS for Zika virus inhibitors (AID 1347164); note: nearly all actives have a fitted effect of over 65% in size; note: potency is the fitted concentration of half-maximal effect;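 for activity change, negative = inhibition: top concentration of the series differs between compounds; plate controls were no-inhibitor control for no effect and no-enzyme control for full effect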", "conditions": "rhodamine-110 peptide substrate fluorescence; series mostly up to 100 µM", "method_in_brief": "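Linked NS2B-NS3 protease (final 5, 30 or 60 nM) preincubated ~15 minutes with compounds, then 10 microM Ac-LKRR-Rhodamine 110 added. Fluorescence (485/538 nm) read after 25 minutes at room temperature, normalized to no-enzyme and no-inhibitor controls.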", "values": [
      {"smiles": "CC(C)C(=O)c1cn(CC(=O)COc2ccc(Oc3ccccc3)cc2)c2ccc(C(=O)O)cc12", "Potency": "inactive"},
      {"smiles": "O=S(=O)(O)c1ccc2c(N=Nc3ccc(S(=O)(=O)O)c4ccccc34)c(O)c(S(=O)(=O)O)cc2c1", "Potency": "15.8 µM (active) and 12.6 µM (active)"},
      {"smiles": "CC(C)N=c1cc2n(-c3ccc(Cl)cc3)c3ccccc3nc-2cc1Nc1ccc(Cl)cc1", "Potency": "inactive"},
      {"smiles": "Nc1c(N=Nc2ccc(-c3ccc(N=Nc4cc(S(=O)(=O)O)c5ccccc5c4N)cc3)cc2)cc(S(=O)(=O)O)c2ccccc12", "Potency": "7.08 µM (active)"},
      {"smiles": "O=S(=O)(O)c1cc(O)c2c(N=Nc3ccc(Nc4ccccc4)c4c(S(=O)(=O)O)cccc34)cc(S(=O)(=O)O)cc2c1", "Potency": "6.31 µM (active)"}
    ]},
    {"test_system": "not listed separately", "test": "Vero cells viability qHTS for Zika virus inhibitors (AID 1347167); note: % is set by controls: 0 for no effect and ±100 for the full control effect", "conditions": "cytotoxicity counter-screen (Zika); series mostly up to 45.9 µM", "method_in_brief": "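Cells seeded at 2.5 x 10^5 cells/mL in DMEM with 4% FBS and attached overnight at 37 degrees C, then exposed to compound for 24 to 48 hours. Viability read as ATP content by CellTiter Glo luminescence.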", "values": [
      {"smiles": "CC(C)C(=O)c1cn(CC(=O)COc2ccc(Oc3ccccc3)cc2)c2ccc(C(=O)O)cc12", "outcome": "inactive"},
      {"smiles": "CC(C)N=c1cc2n(-c3ccc(Cl)cc3)c3ccccc3nc-2cc1Nc1ccc(Cl)cc1", "outcome": "inactive"},
      {"smiles": "Cc1c2oc3c(C)ccc(C(=O)N[C@@H]4C(=O)NC(C(C)C)C(=O)N5CCC[C@H]5C(=O)N(C)CC(=O)N(C)C(C(C)C)C(=O)O[C@@H]4C)c3nc-2c(C(=O)N[C@@H]2C(=O)NC(C(C)C)C(=O)N3CCC[C@H]3C(=O)N(C)CC(=O)N(C)C(C(C)C)C(=O)O[C@@H]2C)c(N)c1=O", "note": "(some centres not stated) (I: T[ξV]P[Sar][ξNMeV] / II: T[ξV]P[Sar][ξNMeV]; ester I:1-I:C, II:1-II:C; linker I:N-II:N via Actinocin(9to1))", "outcome": "inactive"}
    ]},
    {"test_system": "not listed separately", "test": "Tertiary RLuc qRT-PCR qHTS assay for Zika virus inhibitors (AID 1347169); note: nearly all actives have a fitted effect of over 55% in size; note: potency is the fitted concentration of half-maximal effect; for activity change, negative = inhibition: top concentration of the series differs between compounds; % is set by controls: 0 for no effect and ±100 for the full control effect", "conditions": "infected Vero cells, reporter luminescence, 48-72 h; series mostly up to 45.9 µM", "method_in_brief": "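Vero cells (1,000/well) infected with recombinant ZIKV-RLuc (Cambodian) at MOI 1-2 after compound addition, 48-72 hrs at 37 degrees C. Live-cell Renilla luciferase substrate added; luminescence read after 1-1.5 hrs.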", "values": [
      {"smiles": "CC(C)C(=O)c1cn(CC(=O)COc2ccc(Oc3ccccc3)cc2)c2ccc(C(=O)O)cc12", "Potency": "18.6 µM (active)"},
      {"smiles": "O=S(=O)(O)c1ccc2c(N=Nc3ccc(S(=O)(=O)O)c4ccccc34)c(O)c(S(=O)(=O)O)cc2c1", "Potency": "inactive"},
      {"smiles": "CC(C)(O)/C=C1/C(=O)C(C)(C)C(=O)C(C)(C)C1(O)O[C@@H]1O[C@H](COC(=O)c2cc(O)c(O)c(O)c2)[C@@H](O)[C@H](O)[C@H]1O", "note": "(some centres not stated)", "Potency": "inactive"},
      {"smiles": "Cc1c2oc3c(C)ccc(C(=O)N[C@@H]4C(=O)NC(C(C)C)C(=O)N5CCC[C@H]5C(=O)N(C)CC(=O)N(C)C(C(C)C)C(=O)O[C@@H]4C)c3nc-2c(C(=O)N[C@@H]2C(=O)NC(C(C)C)C(=O)N3CCC[C@H]3C(=O)N(C)CC(=O)N(C)C(C(C)C)C(=O)O[C@@H]2C)c(N)c1=O", "note": "(some centres not stated) (I: T[ξV]P[Sar][ξNMeV] / II: T[ξV]P[Sar][ξNMeV]; ester I:1-I:C, II:1-II:C; linker I:N-II:N via Actinocin(9to1))", "Potency": "0.208 µM (active)"},
      {"smiles": "O=S(=O)(O)c1cc(O)c2c(N=Nc3ccc(Nc4ccccc4)c4c(S(=O)(=O)O)cccc34)cc(S(=O)(=O)O)cc2c1", "activity change, negative = inhibition": "-4.11% [at 1.74 µM]"},
      {"smiles": "CC12CCC3C(C)(C)C(O)CCC3(C)C1Cc1c(oc(C(=O)O)cc1=O)O2", "note": "(configuration not stated)", "Potency": "inactive"}
    ]}
  ]
}
